# Laboratory results: the supplement of paper PMC8728848
# This excerpt belongs to a sample that is enriched for the strongest signals.
# How the values were obtained:
# Assay in all cases: glycan array binding signal (z-score within array); higher = stronger binding
# Settings in all cases: glycan notation: IUPAC condensed, linker removed
# [1] = molecular target: Fuc(a1-2)Gal6S(b1-4)Glc6S
# Procedure, shortened: (§1)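 Glycan array binding is given as a within-array Z-score, which can be read as non-binding when negative. The arrays, 3228 of them, came from the Consortium for Functional Glycomics database and were retained only where the protein sequence was available. Z-scores were averaged across arrays of the same protein sequence at different concentrations or buffers and across linkers.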
# [2] = molecular target: Fuc(a1-2)[Gal(a1-3)]Gal(b1-4)GlcNAc
# Procedure, shortened: as §1
# [3] = molecular target: Fuc(a1-2)[GalNAc(a1-3)]Gal(b1-3)GlcNAc
# Procedure, shortened: as §1
# [4] = molecular target: Fuc(a1-2)[GalNAc(a1-4)]Gal(b1-4)GlcNAc
# Procedure, shortened: as §1
# [5] = molecular target: Fuc(a1-3)GlcNAc
# Procedure, shortened: as §1
# [6] = molecular target: Fuc(a1-3)[Gal(b1-4)]GlcNAc(b1-2)Man(a1-6)[Gal(b1-4)GlcNAc(b1-2)Man(a1-3)]Man(b1-4)GlcNAc(b1-4)GlcNAc
# Procedure, shortened: as §1
# [7] = molecular target: Fuc(a1-4)GlcNAc
# Procedure, shortened: as §1
# [8] = molecular target: Gal(a1-3)[Gal(a1-4)]Gal(b1-4)GlcNAc
# Procedure, shortened: as §1
# [9] = molecular target: Gal(a1-4)Gal(b1-4)Glc
# Procedure, shortened: as §1
# [10] = molecular target: Gal(b1-4)GalNAc(a1-3)[Fuc(a1-2)]Gal(b1-4)GlcNAc
# Procedure, shortened: as §1
# [11] = molecular target: Gal(b1-4)Glc
# Procedure, shortened: as §1
# [12] = molecular target: Gal(b1-4)Glc6S
# Procedure, shortened: as §1
# [13] = molecular target: GlcNAc(a1-3)Gal(b1-4)GlcNAc
# Procedure, shortened: as §1
# [14] = molecular target: GlcNAc(a1-6)Gal(b1-4)GlcNAc
# Procedure, shortened: as §1
# [15] = molecular target: Neu5Ac(a2-3)Gal
# Procedure, shortened: as §1
# [16] = molecular target: Neu5Ac(a2-3)Gal(b1-4)[Fuc(a1-3)]GlcNAc(b1-3)Gal(b1-4)GlcNAc
# Procedure, shortened: as §1
# [17] = molecular target: Neu5Ac(a2-3)Gal(b1-4)[Fuc(a1-3)]GlcNAc(b1-6)[Gal(b1-3)]GalNAc
# Procedure, shortened: as §1
# [18] = molecular target: Neu5Ac(a2-3)GalNAc(b1-4)GlcNAc
# Procedure, shortened: as §1
# [19] = molecular target: Neu5Ac(a2-6)Gal(b1-4)Glc
# Procedure, shortened: as §1
# [20] = molecular target: Neu5Ac(a2-6)Gal(b1-4)GlcNAc
# Procedure, shortened: as §1
# [21] = molecular target: Neu5Ac(a2-6)Gal(b1-4)GlcNAc(b1-2)Man(a1-3)[Gal(b1-4)GlcNAc(b1-2)Man(a1-6)]Man(b1-4)GlcNAc(b1-4)GlcNAc
# Procedure, shortened: as §1
# [22] = molecular target: Neu5Ac(a2-6)Gal(b1-4)GlcNAc(b1-2)Man(a1-3)[GlcNAc(b1-2)Man(a1-6)]Man(b1-4)GlcNAc(b1-4)GlcNAc
# Procedure, shortened: as §1
# [23] = molecular target: Neu5Ac(a2-6)Gal(b1-4)GlcNAc(b1-2)Man(a1-3)[Neu5Ac(a2-6)Gal(b1-4)GlcNAc(b1-2)Man(a1-6)]Man(b1-4)GlcNAc(b1-4)GlcNAc
# Procedure, shortened: as §1
# [24] = molecular target: Neu5Ac(a2-6)Gal(b1-4)GlcNAc(b1-2)Man(a1-6)[GlcNAc(b1-2)Man(a1-3)]Man(b1-4)GlcNAc(b1-4)GlcNAc
# Procedure, shortened: as §1
# [25] = molecular target: Neu5Ac(a2-6)Gal(b1-4)GlcNAc6S
# Procedure, shortened: as §1
# [26] = molecular target: Fuc(a1-2)[Gal(a1-3)]Gal
# Procedure, shortened: as §1
# [27] = molecular target: Fuc(a1-2)[Gal(a1-3)]Gal(b1-4)Glc
# Procedure, shortened: as §1
# [28] = molecular target: Fuc(a1-2)[Gal(a1-4)]Gal(b1-4)GlcNAc
# Procedure, shortened: as §1
# [29] = molecular target: Gal(a1-3)Gal
# Procedure, shortened: as §1
# [30] = molecular target: Gal(b1-3)GlcNAc(b1-3)Gal(b1-3)GlcNAc
# Procedure, shortened: as §1
# [31] = molecular target: Gal3S(b1-4)GlcNAc6S
# Procedure, shortened: as §1
# [32] = molecular target: GalNAc(a1-3)Gal
# Procedure, shortened: as §1
# [33] = molecular target: GlcA(b1-3)GlcNAc
# Procedure, shortened: as §1
# [34] = molecular target: GlcNAc(b1-3)Gal(b1-4)Glc
# Procedure, shortened: as §1
# [35] = molecular target: Neu5Ac(a2-6)GalNAc
# Procedure, shortened: as §1
# [36] = molecular target: Neu5Ac(a2-8)Neu5Ac(a2-3)[GalNAc(b1-4)]Gal(b1-4)Glc
# Procedure, shortened: as §1
# [37] = molecular target: Neu5Gc(a2-3)Gal(b1-4)Glc
# Procedure, shortened: as §1
# [38] = molecular target: Neu5Gc(a2-3)Gal(b1-4)GlcNAc
# Procedure, shortened: as §1
# [39] = molecular target: Neu5Gc(a2-6)GalNAc
# Procedure, shortened: as §1
# [40] = molecular target: Fuc(a1-2)Gal6S(b1-4)GlcNAc
# Procedure, shortened: as §1
# [41] = molecular target: Fuc(a1-2)[GalNAc(a1-3)]Gal(b1-4)GlcNAc
# Procedure, shortened: as §1
# [42] = molecular target: Fuc(a1-2)[GalNAc(a1-3)]Gal(b1-4)[Fuc(a1-3)]GlcNAc
# Procedure, shortened: as §1
# [43] = molecular target: Gal(b1-3)Gal(b1-4)GlcNAc
# Procedure, shortened: as §1
# [44] = molecular target: Gal(b1-3)GalNAc(b1-4)[Neu5Ac(a2-3)]Gal(b1-4)Glc
# Procedure, shortened: as §1
# [45] = molecular target: Gal(b1-3)[Neu5Ac(a2-6)]GalNAc
# Procedure, shortened: as §1
# [46] = molecular target: Gal(b1-4)GlcNAc(a1-6)Gal(b1-4)GlcNAc
# Procedure, shortened: as §1
# [47] = molecular target: Gal(b1-4)GlcNAc(b1-3)Gal(b1-4)[Fuc(a1-3)]GlcNAc(b1-3)Gal(b1-4)[Fuc(a1-3)]GlcNAc
# Procedure, shortened: as §1
# [48] = molecular target: Gal(b1-4)GlcNAc(b1-3)[Gal(b1-4)GlcNAc(b1-6)]Gal(b1-4)GlcNAc
# Procedure, shortened: as §1
# [49] = molecular target: Gal3S6S(b1-4)GlcNAc6S
# Procedure, shortened: as §1
# [50] = molecular target: Man(a1-2)Man(a1-3)[Man(a1-2)Man(a1-6)]Man(a1-6)[Man(a1-2)Man(a1-2)Man(a1-3)]Man
# Procedure, shortened: as §1
# [51] = molecular target: Man(a1-3)[Man(a1-6)]Man
# Procedure, shortened: as §1
# [52] = molecular target: Man(a1-3)[Man(a1-6)]Man(a1-6)[Man(a1-3)]Man(b1-4)GlcNAc(b1-4)GlcNAc
# Procedure, shortened: as §1
# [53] = molecular target: Neu5Ac(a2-3)Gal(b1-3)GalNAc6S
# Procedure, shortened: as §1
# [54] = molecular target: Neu5Ac(a2-3)Gal(b1-3)GlcNAc(b1-3)Gal(b1-3)GlcNAc
# Procedure, shortened: as §1
# [55] = molecular target: Neu5Ac(a2-8)Neu5Ac
# Procedure, shortened: as §1
binder,measurement,setting,value
"SLR2P3F12 (Tachypleus tridentatus), TAL2_TACTR (protein) MEKGTPPTHDSDNWMGRAKKIGNGGWNQFQFLFFDPNGYLYAVSKDKLYKASPPQSDTDNWIARATEIGSGGWSGFKSLFFHPNGYLYAVHGQRLYKALPPVSNQD",glycan array binding signal (z-score),[1],-0.343
same,glycan array binding signal (z-score),[2],-0.417
same,glycan array binding signal (z-score),[3],0.556
same,glycan array binding signal (z-score),[4],2.01
same,glycan array binding signal (z-score),[5],-0.301
same,glycan array binding signal (z-score),[6],0.218
same,glycan array binding signal (z-score),[7],1.42
same,glycan array binding signal (z-score),[8],0.143
same,glycan array binding signal (z-score),[9],-0.342
same,glycan array binding signal (z-score),[10],-0.208
same,glycan array binding signal (z-score),[11],2.75
same,glycan array binding signal (z-score),[12],-0.248
same,glycan array binding signal (z-score),[13],5.11
same,glycan array binding signal (z-score),[14],13.2
same,glycan array binding signal (z-score),[15],-0.415
same,glycan array binding signal (z-score),[16],-0.203
same,glycan array binding signal (z-score),[17],2.75
same,glycan array binding signal (z-score),[18],0.435
same,glycan array binding signal (z-score),[19],-0.125
same,glycan array binding signal (z-score),[20],-0.317
same,glycan array binding signal (z-score),[21],-0.422
same,glycan array binding signal (z-score),[22],-0.235
same,glycan array binding signal (z-score),[23],0.131
same,glycan array binding signal (z-score),[24],1.27
same,glycan array binding signal (z-score),[25],0.194
"SLR2P2A3 (Tachypleus tridentatus), TAL2_TACTR (protein) MEKGTPPTHDSDNWMGRAKKIGNGGWNQFQFLFFDPNGYLYAVSKDKLYKASPPQSDTDNWIARATEIGSGGWSGSKFLFFHPNGYLYAVHGQRLYKALPPVSNQD",glycan array binding signal (z-score),[26],-0.054
same,glycan array binding signal (z-score),[27],-0.191
same,glycan array binding signal (z-score),[28],-0.148
same,glycan array binding signal (z-score),[4],7.28
same,glycan array binding signal (z-score),[7],-0.416
same,glycan array binding signal (z-score),[29],-0.317
same,glycan array binding signal (z-score),[30],-0.344
same,glycan array binding signal (z-score),[31],-0.09
same,glycan array binding signal (z-score),[32],6.13
same,glycan array binding signal (z-score),[33],0.168
same,glycan array binding signal (z-score),[13],5.44
same,glycan array binding signal (z-score),[14],6.84
same,glycan array binding signal (z-score),[34],5.09
same,glycan array binding signal (z-score),[35],-0.16
same,glycan array binding signal (z-score),[36],-0.279
same,glycan array binding signal (z-score),[37],-0.253
same,glycan array binding signal (z-score),[38],-0.059
same,glycan array binding signal (z-score),[39],-0.125
"R410P1E11 (Tachypleus tridentatus), TAL2_TACTR (protein) MEKGTPPTHDSDNWMGRAKEIGNGGWDQFQFLFFDPNGYLYAVSNDKLYKASPPQSDTDNWIARATEIGSGGWSGFKFLFFHPNGYLYAVRGQRFYKALPPVSNQD",glycan array binding signal (z-score),[40],-0.187
same,glycan array binding signal (z-score),[27],-0.282
same,glycan array binding signal (z-score),[41],2.74
same,glycan array binding signal (z-score),[42],1.41
same,glycan array binding signal (z-score),[4],5.65
same,glycan array binding signal (z-score),[7],-0.369
same,glycan array binding signal (z-score),[9],-0.323
same,glycan array binding signal (z-score),[43],-0.622
same,glycan array binding signal (z-score),[44],-0.397
same,glycan array binding signal (z-score),[45],-0.538
same,glycan array binding signal (z-score),[46],-0.52
same,glycan array binding signal (z-score),[47],-0.411
same,glycan array binding signal (z-score),[48],-0.144
same,glycan array binding signal (z-score),[49],0.451
same,glycan array binding signal (z-score),[32],7.43
same,glycan array binding signal (z-score),[13],3.25
same,glycan array binding signal (z-score),[14],10.1
same,glycan array binding signal (z-score),[50],-0.751
same,glycan array binding signal (z-score),[51],-0.45
same,glycan array binding signal (z-score),[52],-0.483
same,glycan array binding signal (z-score),[53],-0.515
same,glycan array binding signal (z-score),[54],0.008
same,glycan array binding signal (z-score),[18],0.139
same,glycan array binding signal (z-score),[55],-0.039
